# Measured values as given in PubChem BioAssay (NCI).
# This is part of a sample that, as a whole, favours compounds with a hit. Of some 83,000 tested, about 20% had one in any assay.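 Activity criterion: percent growth below 10, measured after cells in 96-well plates were exposed to a single compound concentration for 48 hours.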 Values without a mark were called inactive. Calls of active or inactive are those of the source.
# Tested on: MDA-MB-468 breast
# Test: NCI-60 one-dose screen, 48 h (100 = growth as untreated, 0 = no growth, -100 = all killed)
# Conditions: 10 µM unless noted
row,SMILES,growth
1,CC1=NC(c2ccc(Cl)cc2)C2=C(N1)/C(=C/c1ccc(Cl)cc1)CCC2 (stereo not given),75.8%
2,Cc1ccc(/C=C/C(=O)Nc2ncc(Cc3ccc(F)cc3)s2)o1,34%
3,CCN(CC)S(=O)(=O)c1ccc(-c2nc(C(Cl)Cl)nc3cc(C)nn23)cc1,-33.6% (active)
4,CC(=O)c1c(C)nc2ccccc2c1/C=C/c1cccc(C)c1,28.5%
5,CO[C@H]1CC(O[C@@H]2/C(C)=C/C[C@@H]3C[C@@H](C[C@]4(C=C[C@H](C)[C@@H](C5CCCCC5)O4)O3)OC(=O)[C@@H]3C=C(C)[C@@H](O)[C@H]4OC/C(=C\C=C\[C@@H]2C)[C@]43O)O[C@@H](C)C1O[C@H]1C[C@H](OC)[C@@H](O)[C@H](C)O1 (stereo not given in full),-72.5% (active)
6,C#C[C@]1(O)CC[C@H]2[C@@H]3CC=C4c5sc(Nc6cccc(F)c6)nc5CC[C@]4(C)[C@H]3CC[C@@]21C,3.86% (active)
7,Cc1ccc(C(=O)NCCCNc2nccc(-n3ccc4cccnc43)n2)cc1,95.6%
8,CCCCCCc1nc2nc(Cl)c(Cl)nc2[nH]1,31.1%
9,CN(C)CCOc1cccc(NC2=C(Cl)C(=O)C(Nc3cccc(OCCN(C)C)c3)=C(Cl)C2=O)c1,-47.1% (active)
10,COc1ccc(CN2C(=O)/C(=C\C(=O)c3ccc(OCCN4CCCC4)cc3)c3ccccc32)cc1,49.3%
11,O=C(Nc1ncc(Cc2ccccc2)s1)c1cc(-c2ccccc2)nc2ccccc12,103%
12,O=C(/C=C/c1ccc(Cl)cc1)c1ccc(Br)cc1,107%
13,O=C(Nc1ccc(CN2CCc3nc4cc(O)c(O)cc4cc32)cc1)c1ccc(Cl)c(Cl)c1,97.4%
14,CN(C)CCCC1(c2ccc(F)cc2)OCc2cc(-c3cncc4ccccc34)ccc21 (stereo not given),-4.62% (active)
15,CC(C)C1=NOC(=O)C1=Cc1cn(-c2cccnc2)nc1-c1ccccc1,108%
16,O=C(/C=C/c1ccc([N+](=O)[O-])o1)NNC(=O)c1cc2ccccc2cc1O,6.09% (active)
17,COc1ccc(NC(=O)[C@@H]2C[C@H]2c2ccccc2)c(C(N)=O)c1,101%
18,COc1ccc2nc3cc(Cl)ccc3c(N3CCN(c4nccc(Nc5ccccc5)n4)CC3)c2c1,37.9%
19,O=C(Nc1cccc(-n2cc(-c3ccncc3)c(-c3ccc(Cl)c(O)c3)n2)c1)Nc1cc(C(F)(F)F)cc(C(F)(F)F)c1,-23.9% (active)
20,CCN(CC)c1ccc(N=O)cc1,23.7%

row,SMILES,growth
1,Fc1ccc(CNc2c3ccccc3nc3ccccc23)cc1,11.5%
2,COc1ccc(/C=C2/CN(C(=O)c3ccccc3F)C/C(=C\c3ccc(OC)cc3)C2=O)cc1,1.01% (active)
3,Fc1ccc(CNCCNc2ncnc3c2cnn3-c2ccccc2)cc1,81.4%
4,S=C(Cc1ccc(-c2ccccc2)cc1)N1CCOCC1,90.8%
5,COc1ccc(/C=N/NC(=O)c2c(N)nn(C)c2Nc2ccccc2)cc1,-1.26% (active)
6,CCCCCn1c(=N)n(CC(O)COc2cccc(C)c2)c2ccccc21 (stereo not given),-3.97% (active)
7,Cn1nc(CC#N)c2c(=N)n(N)cnc21,106%
8,N#CC(=C1SCS1)[N+](=O)[O-],-4.62% (active)
9,COc1cc(/C=C/C(=O)N2CCC=CC2=O)cc(OC)c1OC,22.7%
10,CCN(CC)CCCNc1nc(C)cc(Nc2ccc3nc(C)cc(N)c3c2)n1,117%
11,Cc1cc(C)on1,98.5%
12,COC(=O)c1cc(-c2cc(OC)c(OC)c(OC)c2)[nH]c1N/N=C/c1c(Cl)cccc1Cl,-9.15% (active)
13,Fc1ccccc1-c1cnn2cc(-c3ccccc3)cnc12,124%
14,Cc1ncn(-c2ccc(/C=N/Nc3ccnc4cc(Cl)ccc34)cc2)c1C,-21.4% (active)
15,COc1ccc(-c2nc(SCC(=O)Nc3nc(-c4ccccc4)cs3)[nH]c(=O)c2C#N)cc1,84.2%
16,COc1ccc(-c2nc3c(N)c(CO)cnc3s2)cc1,57.6%
17,Cc1cc(Nc2ccc(F)cc2)nc(N2CCN(c3ccnc4cc(Cl)ccc34)CC2)n1,17.6%
18,COc1ccc(CNc2ccc3nc(CCC4CCCCC4)[nH]c3c2)cc1,39.1%
19,COc1cccc(-c2nn(-c3ccccc3)cc2-c2ccnc(NCCCNS(=O)(=O)c3ccc(C(F)(F)F)cc3)c2)c1,-9.51% (active)
20,CCCCCCNC(=O)Oc1ccc(/C(=C(\C)c2ccc(Cl)cc2)c2ccc(OCCN(CC)CC)cc2)cc1,52.4%
